Assay outcomes (PubChem BioAssay)
An excerpt weighted towards active compounds, which were near 4.3% of everything screened.
rCAG binder – binders of r(CAG) RNA repeats, primary screen, biochemical, fluorescence | r(CAG) RNA repeat, TO-PRO-1 dye displacement fluorescence | inhibition, % at 3 µM | 370,000 tested, 1.3% active | AID 651821, 2012;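 active = inhibition above the plate cutoff, the mean of all test compounds on that plate plus 3 SD, cut at about 35% in these data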;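 also: 0% = DMSO alone and 100% = 100 µM mitoxantrone as full dye displacement; higher means more dye released from RNA so lower well fluorescence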
GRIN3A LBD mod – binders of NR3A ligand-binding domain, primary screen, biophysical, differential scanning fluorimetry, uHTS | NR3A LBD differential scanning fluorimetry, Tm shift; 0% = protein alone, 100% = glycine-bound protein | Tm shift relative to glycine control, % at 25 µM | 340,000 tested, 2.5% active | AID 1259313, 2017;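 active = melting temperature shift of at least 10% of the positive control shift, at one fixed dose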
NadD block – inhibitors of S. aureus NadD, primary screen, biochemical, colorimetric, uHTS. Nicotinate-nucleotide adenylyltransferase NadD (Staphylococcus aureus N315). purified NadD enzyme, colorimetric absorbance read-out. inhibition, % at 20 µM. 360,000 tested, 0.78% active. AID 602399, 2012; in the data active = inhibition above about 26%
FAS-TE inh – FAS thioesterase domain inhibitors, primary screen, biochemical, fluorescence intensity, uHTS | AID 602261, 2012 | inhibition, % at 15 µM | Fatty acid synthase (Homo sapiens), P49327 | 360,000 tested, 0.67% active | recombinant FAS-TE, OMFH fluorogenic substrate, fluorescence endpoint;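 active = compounds whose normalised, plate-corrected inhibition of enzyme fluorescence in the single-dose primary screen is 50% or more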;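 also: 0% = DMSO with enzyme and 100% = substrate without enzyme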
Target sequence (P49327 whole entry, looked up, the tested form may be a part): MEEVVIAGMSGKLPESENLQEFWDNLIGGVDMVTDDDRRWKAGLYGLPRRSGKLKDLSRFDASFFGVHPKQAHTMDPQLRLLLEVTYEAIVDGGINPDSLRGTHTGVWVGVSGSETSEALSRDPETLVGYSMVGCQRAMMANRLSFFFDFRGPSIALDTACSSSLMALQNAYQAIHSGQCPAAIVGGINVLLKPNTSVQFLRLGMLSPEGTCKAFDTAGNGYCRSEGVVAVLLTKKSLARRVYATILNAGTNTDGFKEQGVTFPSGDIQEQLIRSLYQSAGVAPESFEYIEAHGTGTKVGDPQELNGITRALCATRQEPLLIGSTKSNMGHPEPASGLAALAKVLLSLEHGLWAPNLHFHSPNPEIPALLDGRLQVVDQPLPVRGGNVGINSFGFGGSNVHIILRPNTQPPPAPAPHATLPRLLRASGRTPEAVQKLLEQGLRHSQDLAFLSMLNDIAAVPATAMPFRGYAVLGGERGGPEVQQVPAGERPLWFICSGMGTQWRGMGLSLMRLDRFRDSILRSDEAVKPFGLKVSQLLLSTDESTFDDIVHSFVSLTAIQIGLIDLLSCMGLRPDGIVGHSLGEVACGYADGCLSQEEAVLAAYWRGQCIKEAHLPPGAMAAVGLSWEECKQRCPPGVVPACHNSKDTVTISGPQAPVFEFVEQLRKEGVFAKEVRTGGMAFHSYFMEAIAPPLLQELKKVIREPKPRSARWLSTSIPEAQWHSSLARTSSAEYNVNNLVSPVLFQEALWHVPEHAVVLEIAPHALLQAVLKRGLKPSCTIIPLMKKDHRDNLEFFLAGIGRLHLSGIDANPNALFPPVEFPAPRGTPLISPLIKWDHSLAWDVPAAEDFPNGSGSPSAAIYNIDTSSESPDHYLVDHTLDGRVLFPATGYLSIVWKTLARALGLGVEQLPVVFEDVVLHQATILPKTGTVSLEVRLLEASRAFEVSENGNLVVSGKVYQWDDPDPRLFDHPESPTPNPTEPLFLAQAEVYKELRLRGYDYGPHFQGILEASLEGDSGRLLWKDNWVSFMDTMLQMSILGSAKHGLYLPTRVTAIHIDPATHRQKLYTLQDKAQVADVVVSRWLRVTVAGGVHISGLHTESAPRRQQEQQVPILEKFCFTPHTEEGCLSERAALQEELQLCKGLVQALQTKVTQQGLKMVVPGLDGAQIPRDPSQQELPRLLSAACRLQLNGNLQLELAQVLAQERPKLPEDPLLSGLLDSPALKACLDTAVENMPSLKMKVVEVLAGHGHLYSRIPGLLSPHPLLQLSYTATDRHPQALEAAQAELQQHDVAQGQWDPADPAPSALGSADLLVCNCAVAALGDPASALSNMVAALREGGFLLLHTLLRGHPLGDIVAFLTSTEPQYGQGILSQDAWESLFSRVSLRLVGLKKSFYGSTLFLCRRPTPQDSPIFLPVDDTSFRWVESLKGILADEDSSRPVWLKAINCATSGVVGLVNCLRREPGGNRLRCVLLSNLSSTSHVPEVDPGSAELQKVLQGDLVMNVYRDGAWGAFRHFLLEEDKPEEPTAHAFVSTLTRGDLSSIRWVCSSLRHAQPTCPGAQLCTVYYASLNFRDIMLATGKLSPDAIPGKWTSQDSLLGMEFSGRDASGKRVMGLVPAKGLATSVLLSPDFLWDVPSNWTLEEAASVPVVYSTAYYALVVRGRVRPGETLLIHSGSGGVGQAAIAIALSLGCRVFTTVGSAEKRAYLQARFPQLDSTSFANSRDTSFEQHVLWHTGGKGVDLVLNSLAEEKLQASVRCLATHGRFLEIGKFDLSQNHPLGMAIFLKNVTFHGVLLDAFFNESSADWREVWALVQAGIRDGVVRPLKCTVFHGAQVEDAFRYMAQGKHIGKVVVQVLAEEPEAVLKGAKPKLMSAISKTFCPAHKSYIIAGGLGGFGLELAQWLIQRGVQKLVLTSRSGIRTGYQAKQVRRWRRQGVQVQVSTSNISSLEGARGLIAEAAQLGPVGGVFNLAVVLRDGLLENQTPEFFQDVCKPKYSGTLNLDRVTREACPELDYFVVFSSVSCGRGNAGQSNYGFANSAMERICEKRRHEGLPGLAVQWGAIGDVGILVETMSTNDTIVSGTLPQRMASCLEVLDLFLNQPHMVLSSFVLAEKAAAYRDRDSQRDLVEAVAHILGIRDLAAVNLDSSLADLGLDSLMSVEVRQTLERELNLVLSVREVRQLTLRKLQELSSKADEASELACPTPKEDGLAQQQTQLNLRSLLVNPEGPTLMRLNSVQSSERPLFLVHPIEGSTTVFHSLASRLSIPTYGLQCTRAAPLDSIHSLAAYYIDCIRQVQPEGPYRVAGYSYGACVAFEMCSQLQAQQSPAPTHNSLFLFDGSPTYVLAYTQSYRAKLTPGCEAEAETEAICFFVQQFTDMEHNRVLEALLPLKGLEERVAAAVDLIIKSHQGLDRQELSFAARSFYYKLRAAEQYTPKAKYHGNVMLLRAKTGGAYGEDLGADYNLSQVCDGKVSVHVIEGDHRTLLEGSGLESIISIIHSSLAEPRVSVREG
FAS-TE conf – FAS thioesterase domain inhibitors, confirmation, biochemical, fluorescence intensity, single concentration; shares compounds with FAS-TE inh; recombinant FAS-TE, OMFH fluorogenic substrate; inhibition, % at 15 µM; 2,300 tested, 45% active; AID 624325, 2012;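 active = compounds inhibiting the enzyme by at least 50% at 15 µM in any one of the replicates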;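 also: 0% = enzyme with DMSO only and 100% = wells lacking enzyme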
* hit, by the source's call; . = no result given.

SMILES | rCAG binder | GRIN3A LBD mod | NadD block | FAS-TE inh | FAS-TE conf
NC(N)=N/N=C/c1cccc([N+](=O)[O-])c1O | -1 | -4 | 0 | -8 | .
COc1cc(/C=N/NC(=O)c2ccc3ccccc3c2)ccc1Oc1ccc([N+](=O)[O-])cn1 | 11 | 3 | 25 | 52* | 12
CCS(=O)(=O)c1ccc(-c2csc(-c3ccccc3Cl)n2)c(Cl)c1Cl | 0 | 0 | -4 | 72* | 11
CC1=NN(C(N)=S)C(=O)C1N=Nc1c(C)cc(C)cc1C (stereo unspecified) | 5 | -3 | 9 | -2 | .
COC(=O)[C@]1(Cc2ccccc2)N[C@H](CN(C)C(=O)Nc2ccc(C(F)(F)F)cc2)[C@@H]2C(=O)N(Cc3ccccc3)C(=O)[C@@H]21 | 2 | -9 | 9 | 63* | 35
CSc1nc(Oc2ccccc2)c2sccc2n1 | -1 | -1 | -7 | 14 | .
CCN(C[C@H]1N[C@@](Cc2ccccc2)(C(=O)OC)[C@H]2C(=O)N(Cc3ccccc3)C(=O)[C@@H]12)C(=O)Nc1ccc(Cl)cc1 | 7 | 17* | 13 | 60* | 36
O=C(O)CC(NC(=O)CCC1CCCCC1)c1cc([N+](=O)[O-])ccc1Cl (stereo unspecified) | 0 | 0 | 4 | 60* | 67*
CC[C@@]12C(=O)N(c3cccc(Br)c3)C(=O)N1[C@H](c1ccc(F)cc1)[C@@H]1C(=O)N(C3CCCCC3)C(=O)[C@@H]12 | 6 | -3 | 0 | 52* | 24
O=S(=O)(c1ccccc1Br)N(Cc1cn(CC2CCCCC2)nn1)C1CC1 | -1 | . | . | . | .
CC(C)CC(NC(=O)c1ccc(Cl)cc1)C(=O)OCc1cc([N+](=O)[O-])cc2c1OCOC2 (stereo unspecified) | 9 | -8 | -10 | 52* | 37
O=C(COc1ccc([N+](=O)[O-])cc1)Nc1ccc2c(c1)CCC2 | 7 | -10 | 3 | 58* | 63*
CCN(CC)C(=O)CSc1nnc(-c2cccs2)o1 | -1 | . | . | . | .
Cc1nn(Cc2ccc([N+](=O)[O-])cc2)c(=O)n1-c1cccc(Cl)c1 | -4 | -2 | -2 | 66* | 75*
O=C(Nc1ccccc1)C(Cl)C(=O)c1ccccc1 (stereo unspecified) | -1 | 1 | -3 | 51* | 40
COc1ccc(N2C(=O)C3C4c5ccccc5C(C=Nc5ccc(C)cc5C)(c5ccccc54)C3C2=O)cc1 (stereo unspecified) | -1 | 6 | 20 | 56* | 0
O=C(CN1C(=O)c2ccc([N+](=O)[O-])cc2C1=O)NCCC1=CCCCC1 | -2 | 0 | -1 | 54* | 54*
O=c1cc(-c2ccccc2F)nc(-c2ccccc2F)o1 | 3 | 0 | 0 | -5 | .
O=C(CSc1ccc([N+](=O)[O-])cn1)Nc1ccc2c(c1)OCO2 | 5 | -1 | -4 | 86* | 57*
CC(C)(C)c1ccc(CSc2nnc(-c3ccccn3)n2Cc2ccco2)cc1 | -2 | 20* | 19 | 53* | 13
CCOC(=O)c1cc2c(=O)n3cccc(C)c3nc2n(CCCOC)c1=NC(=O)c1cccnc1 | -10 | 1 | 1 | 54* | 12
O=c1c2ccccc2nc(COc2ccccc2)n1/N=C/c1ccc(O)cc1O | 11 | 2 | 4 | 13 | .
O=C(NC12CC3CC(CC(C3)C1)C2)c1cc([N+](=O)[O-])ccc1N1CCOCC1 | -3 | 13* | -4 | 51* | 39*
CC(C)(C)c1ccc(S(=O)(=O)NCC(=O)N2CCN(c3ncccn3)CC2)cc1 | 1 | . | . | . | .
Cc1cc(C)cc(N=C2NC(=O)/C(=C/c3cccs3)S2)c1 | 21 | -6 | 6 | 14 | .
SMILES | rCAG binder | GRIN3A LBD mod | NadD block | FAS-TE inh | FAS-TE conf
COc1cccc(NC(=O)COc2c(F)c(F)c(C(F)(F)F)c(F)c2F)c1 | -6 | -10 | -11 | 58* | 37*
CCC1=NN(C(=O)c2cccc(Br)c2)C(O)(c2ccc(Br)cc2)C1 (stereo unspecified) | 6 | 5 | 0 | 52* | 47
CC(=O)N1CCN(C(=O)C2CCCN(C(=O)c3ccc4c(c3)NC(=O)CS4)C2)CC1 (stereo unspecified) | 1 | . | . | . | .
O=S(=O)(Nc1cccnc1)c1cc(Cl)ccc1Cl | 3 | 3 | 1 | -7 | .
O=C(NCCc1cccc(Cl)c1)c1cc([N+](=O)[O-])ccc1Cl | -1 | -5 | -8 | 64* | 46
Cc1ccc(C(=O)N2CCCC2)cc1S(=O)(=O)N1CCOCC1 | -3 | 0 | 1 | -9 | .
Cc1ccc(CNC(=O)c2ccc(N3CCC4(CC3)CC(c3ccccc3)=NO4)c(NC(=O)c3ccco3)c2)cc1 | 9 | 2 | 28 | 64* | 13
Cc1ccc(-n2c(SC/C=C/c3ccccc3)nnc2-c2cccs2)cc1 | 5 | . | . | . | .
O=S(=O)(c1ccc2ccccc2c1)N1CCOCC1 | 4 | -4 | -2 | 0 | .
COc1ccc(C(CCOC(=O)Oc2ccccc2)c2cc(OC)cc(OC)c2)cc1 (stereo unspecified) | 3 | . | . | . | .
C=CCn1c(-c2ccccc2)nc2nc3ccccc3nc21 | 1 | 1 | 8 | -2 | .
CC(=O)Nc1nc(-c2cccs2)cs1 | 1 | 1 | 3 | -5 | .
CC(OC(=O)c1ccc(Cl)c([N+](=O)[O-])c1)C(=O)N1CCN(Cc2ccccc2)CC1 (stereo unspecified) | 1 | -1 | -6 | 73* | 54*
COc1ccc(CC(=O)Nc2ccc(S(=O)(=O)N3CCOCC3)cc2)cc1 | 3 | 1 | -6 | -3 | .
COc1ccc(S(=O)(=O)N2CCC(CN3C(=O)c4cccc5cccc(c45)C3=O)CC2)cc1 | 9 | -1 | 8 | 63* | 25
CCCCN(C)c1nc(C)nc2c1nnn2Cc1ccccc1 | 0 | . | . | . | .
O=C(Cn1cc(C(=O)C2CC2)c2ccccc21)NCc1ccc2c(c1)OCO2 | 4 | -1 | -5 | 59* | 55*
COc1ccc(N2CCN(C(=O)c3ccccc3NS(=O)(=O)c3ccccc3)CC2)cc1 | 13 | -2 | -9 | 1 | .
COc1ccc(C=NNC(=O)c2ccncc2)cc1 | 7 | . | . | . | .
O=C(Nc1cccc(F)c1)OC1CC2CC1[C@H]1CCCCN1[C@H]2Cc1ccccc1 (stereo partly specified) | 7 | . | . | . | .
